An excerpt weighted towards active compounds, which were near 1.4% of everything screened.
AmpC inh no detg = inhibitors of E. coli AmpC beta-lactamase without detergent; AmpC nitrocefin hydrolysis, absorbance 480 nm, 0.0001% Triton; AID 485341; P00811; 330,000 tested, 0.52% active; Potency, µM (doses to about 57.1 µM), for inactives: top-dose activity change, negative = inhibition, usual class: inhibitors;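 also: plate controls were no compound for no effect and no enzyme for full effect; nearly all actives have a fitted effect of over 20% in size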
Target sequence (P00811 whole entry, looked up): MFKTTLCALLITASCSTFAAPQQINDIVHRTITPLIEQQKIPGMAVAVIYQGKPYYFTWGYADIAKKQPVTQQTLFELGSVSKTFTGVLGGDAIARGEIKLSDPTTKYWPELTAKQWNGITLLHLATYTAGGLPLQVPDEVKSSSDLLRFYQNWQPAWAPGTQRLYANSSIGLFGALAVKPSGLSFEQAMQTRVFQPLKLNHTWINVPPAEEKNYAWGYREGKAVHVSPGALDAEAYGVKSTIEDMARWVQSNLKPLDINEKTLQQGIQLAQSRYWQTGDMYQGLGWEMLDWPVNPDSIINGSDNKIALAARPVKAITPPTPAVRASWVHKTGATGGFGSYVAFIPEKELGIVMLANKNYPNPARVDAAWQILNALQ
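AmpC (5.3 nM in the dispensed reagent) in 20 mM phosphate pH 7.0 with 0.01% (detergent screen) or 0.0001% Triton X-100 was preincubated with compounds for 15 min at room temperature. Nitrocefin was then added from an 800 uM solution, and hydrolysis was followed at 480 nm.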
AMA1-RON2 inh = AMA1-RON2 (P. falciparum) interaction inhibition. AlphaScreen AMA1-biotinylated RON2 peptide binding. Potency, µM (top dose mostly 58.2 µM), without a hit: at the top dose activity change, negative = inhibition, most hits filed as inhibitors. 360,000 tested, 0.2% active;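 also: 0% = vehicle wells and -100% = peptide control; nearly all actives have a fitted effect of over 45% in size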
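AMA1 (3D7) with his tag at 25 nM final met compounds first, then biotinylated RON2 peptide at 25 nM; detection used donor plus acceptor beads, 10 µg/mL apiece, read by AlphaScreen after 30 min at room temperature.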
AmpC inh detg = inhibitors of E. coli AmpC beta-lactamase with detergent; P00811; AmpC hydrolysis of nitrocefin, absorbance 480 nm, 0.01% Triton; Potency, µM (top dose mostly 114 µM), inactives show at the highest dose activity change, negative = inhibition, most hits filed as inhibitors; 370,000 tested, 0.041% active; AID 485294;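 also: 0% = no-compound wells and -100% = no-enzyme wells; nearly all actives have a fitted effect of over 25% in size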
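AmpC (5.3 nM in the dispensed reagent) in 20 mM phosphate pH 7.0 with 0.01% (detergent screen) or 0.0001% Triton X-100 was preincubated with compounds for 15 min at room temperature. Nitrocefin was then added from an 800 uM solution, and hydrolysis was followed at 480 nm.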
VACV mCherry inh = vaccinia inhibition (mCherry reporter). Potency, µM (highest dose often 36.5 µM), without a hit: at the top dose activity change, negative = inhibition, usual class: inhibitors. 310,000 tested, 0.63% active. Vaccinia virus mCherry reporter infection, fluorescence; calls by dose curve; tested in A549 cells; also: % is scaled to controls: 0 for no effect and ±100 for the full control effect; nearly all actives have a fitted effect of over 35% in size
VACV Venus inh = inhibitors of vaccinia virus (Venus reporter); Vaccinia virus Venus reporter expression, fluorescence; Potency, µM (top dose mostly 36.5 µM), without a hit: at the highest dose activity change, negative = inhibition, hits mostly inhibitors; AID 720580; 330,000 tested, 0.46% active; calls by dose curve; tested in A549 cells; also: % is scaled to controls: 0 for no effect and ±100 for the full control effect; nearly all actives have a fitted effect of over 30% in size
SARS PLP yeast = SARS-CoV PLP inhibition in yeast | S. cerevisiae expressing SARS-CoV PLpro, growth rescue | Potency, µM (series often up to 32.9 µM), without a hit: top-dose activity, positive = growth rescue, most hits filed as activators | 330,000 tested, 0.19% active | AID 485353; calls by dose curve; also: 0% is about no effect; nearly all actives have a fitted effect of over 55% in size
Numbers without * were called inactive; i = inactive; u = inconclusive; x = no result given; [ ] = dose if it differs, or a comment. Unless noted, calls follow the shape of the dose curve; as a rule, active = well fitted curve in the direction sought with a large enough effect; inconclusive = small, poorly fitted or top-dose-only effect, or another doubt; inactive = no such curve, though single readings can be large; an effect the other way counts as inactive or inconclusive. Potency is read from the fitted curve at half-maximal effect.

SMILES | AmpC inh no detg | AMA1-RON2 inh | AmpC inh detg | VACV mCherry inh | VACV Venus inh | SARS PLP yeast
CC1=C(C(=O)OCc2ccccc2)N2C(=O)[C@@H](NC(=O)OCc3ccccc3)[C@H]2SC1 | x | x | x | i | -13% | x
Cc1ccc(S(=O)(=O)N2CCOCC2)cc1NC(=O)c1cc(-c2ccccn2)nc2ccccc12 | 95% | -21% | -5% | 11µM* | u | 1%
CCCn1cnc2c(N)c(C)c(C)cc21 | 0.32µM* | -7% | 6% | x | x | -4%
COCC1CCCN(Cc2ccc3c(c2)CN(C(=O)c2cccnc2OC)CCO3)C1 (stereo not drawn) | x | x | x | -10% | u | x
CCc1ccc(NC(=O)c2cnc3scc(C)n3c2=O)cc1 | 35µM* | 12% | u | -14% | -25% | -3%
OCCCNc1cc(-c2ccnc(Nc3cccc(Cl)c3)n2)ccn1 | 35% | -14% | 9% | u | 1µM* | -7%
CC(C)c1ccc(NC(=O)CSc2nc(=O)[nH]c3c2CCCC3)cc1 | 35µM* | -6% | -15% | -9% | -16% | 4%
Cc1ccc(OCC(=O)Nc2ccc3c(c2)OCO3)cc1C | -14% | 0% | 5% | x | x | -3%
Cc1ccc(-c2ccnc(-n3ncc(C(=O)N(C)CC4CCCN(C)C4)c3C)n2)o1 (stereo not drawn) | x | x | x | -6% | -9% | x
OC(Cc1ccc2ccccc2n1)c1c(Cl)cccc1Cl (stereo not drawn) | x | x | x | 8% | 1% | x
COc1cc(Cl)c(C)cc1NC(=O)CSc1sc2c(O)cc(=O)[nH]c2c1C#N | 1.6µM* | -8% | -4% | -9% | 10% | 3%
CCOc1cc(C=C(C(=O)OC)C(=O)OC)ccc1OCc1ccc([N+](=O)[O-])cc1 | u | 16% | -1% | x | 10µM* | 0%
Cc1ccc(-c2[nH]ncc2/C=N/n2c(COc3ccccc3)nc3ccccc3c2=O)cc1 | -9% | 27% | -2% | -20% | u | -6%
CCOC(=O)C1CCN(C(=O)Nc2ccc3nc(-c4ccco4)c(-c4ccco4)nc3c2)CC1 | u | u | -4% | x | 3% | 2%
O=C(Nc1ccc(Cl)cc1)C1CCC(CNS(=O)(=O)c2ccc(Br)s2)CC1 (stereo not drawn) | x | x | 11% | -28% | -27% | x
COc1cc(NC(=O)c2ccno2)cc(C(=O)Nc2cccc(C(F)(F)F)c2)c1 | 15% | 1% | -2% | -26% | -11% | -5%
CCc1ccc(NCc2cc3ccc(OC)cc3n(CC(=O)Nc3ccc(C)c(Cl)c3)c2=O)cc1 | x | x | 12% | 7% | 22% | x
Cc1ccc(S(=O)(=O)CCC(=O)N(CCCN2CCOCC2)c2nc3ccccc3s2)cc1 | 165% | u | 1% | 14µM* | u | -1%
O=C(Nc1ccc([N+](=O)[O-])cc1Cl)c1cc(Cl)cc(Cl)c1O | x | x | x | 8.9µM* | u | x
COCc1c(C(=O)N2CCN(C)CC2)cnn1-c1ncc2c(n1)-c1ccccc1CCC2 | x | x | x | -24% | -12% | x
CC(=O)N1CCN(CCS(=O)(=O)c2ccc(Br)cc2)CC1 | -17% | -2%[11.6 µM] | 0% | 18µM* | u | -3%
CCn1ncc(Br)c1C(=O)Nc1ccc(F)cc1F | 0.32µM* | 6% | -1% | i | 0% | -5%
COc1cc2c(NC3CCN(C)CC3)nc(N3CCCN(C)CC3)nc2cc1OCCCCN(C)C | x | x | x | u | 10µM* | x
CCOc1ccc(NC(=O)c2c(NC(=O)c3ccncc3)sc3c2CCC(C(C)(C)C)C3)cc1 (stereo not drawn) | x | x | 8% | -25% | -3% | x
O=c1[nH]c(=O)n(C2C[C@H](O)[C@@H](CO)O2)cc1C(F)(F)F (stereo partly drawn) | -8% | 7% | u | 0.5µM* | u | x
Cc1cnc(-n2ncc(C(=O)NCCc3ccncc3)c2-c2cccs2)nc1-c1ccc(F)cc1 | x | x | x | -3% | -19% | x
COc1cc2nc(N3CCOCC3)nc(NC(C)C)c2cc1OC | x | x | x | -23% | -21% | x

Assay outcomes as filed in PubChem BioAssay.
